# Calls of active or inactive are those of the source. How the source made its calls: active means hit-call score of the fitted dose curve at least 0.9, where 1 is the maximum; inactive means score below 0.9.
# Test system: NCBI gene 100038242
# Assay: CCTE_GLTED_xDIO3: CCTE's Xenopus Iodothyronine Deiodinase Type 3 (xDIO3) Inhibition Assay, Great Lakes Toxicology and Ecology Division (GLTED) Lab
# Description: CCTE_GLTED_xDIO3 is a cell-free, single-readout assay designed to test the inhibitory activity of chemicals toward Xenopus (frog) iodothyronine Deiodinase Type 3 (DIO3) enzyme. Enzyme is incubated in presence of test chemical for 3 hours during which uninhibited enzyme liberates free iodide from substrate. Free iodide is measured in a second step using the Sandell-Kolthoff method.CCTE_GLTED_xDIO3 is the assay component measured from the CCTE_GLTED_xDIO assay. It is designed to make measurements of enzyme activity, a form of enzyme reporter, as detected with absorbance signals by spectrophotometry.Data from the assay component CCTE_GLTED_xDIO3 was analyzed at the assay endpoint CCTE_GLTED_xDIO3 in the positive analysis fitting direction relative to DMSO as the negative control and baseline of activity. Using a type of enzyme reporter, loss-of-signal activity can be used to understand deiodinase Type 3 activity. To generalize the intended target to other relatable targets, this assay endpoint is annotated to the 'deiodinase' intended target family, where the subfamily is 'deiodinase Type 3'.
# […]
Structure (SMILES),AC50,outcome
O=C(O)C(F)(F)C(F)(F)C(F)(F)C(F)(F)C(F)(F)C(F)(F)C(F)(F)C(F)(F)C(F)(F)C(F)F,161 µM (active),
C=C(C)C(=O)OCC(F)(F)C(F)(F)C(F)(F)F,,inactive
C=C(C)C(=O)OCC(F)(F)C(F)(F)C(F)(F)C(F)F,17.7 µM (active),
C=CC(=O)OCC(F)(F)C(F)(F)C(F)(F)COC(=O)C=C,33.5 µM (active),
O=C(O)C(F)(F)C(F)(F)C(F)(F)C(F)(F)C(F)(F)C(F)(F)C(F)(F)C(F)(F)Cl,,inactive
C=CC(=O)OCC(F)(F)C(F)(F)C(F)(F)C(F)(F)C(F)(F)C(F)(F)C(F)(F)C(F)F,20.7 µM (active),
COc1cc(O)c(CC=C(C)C)c(O)c1C(=O)/C=C/c1ccc(O)cc1,0.16 µM (active),
O=C(O)C(F)(F)OC(F)(F)C(F)(F)OC(F)(F)C(F)(F)OC(F)(F)C(F)(F)C(F)(F)C(F)(F)F,72.2 µM (active),
OC(O)(C(F)C(O)(O)C(F)(F)F)C(F)(F)F,19.8 µM (active),
C=CC(=O)OCCC(F)(F)C(F)(F)C(F)(F)C(F)(F)F,24.4 µM (active),
C=CC(=O)OCC(F)(F)C(F)(F)C(F)(F)C(F)(F)COC(=O)C=C,15.9 µM (active),
O=P(O)(O)CCC(F)(F)C(F)(F)C(F)(F)C(F)(F)C(F)(F)C(F)(F)C(F)(F)C(F)(F)F,,inactive
O=C(Cl)C(F)(F)C(F)(F)C(F)(F)C(F)(F)C(F)(F)C(F)(F)C(F)(F)C(F)(F)F,,inactive
O=C(O)C(F)(F)C(F)(F)C(F)(F)C(F)(F)C(F)(F)C(F)(F)C(F)(F)C(F)(F)C(F)(F)C(F)(F)C(F)(F)C(F)(F)F,,inactive

# Source: PubChem BioAssay AID2284339 (EPA ToxCast)
